Structures are written as SMILES. Where “and” joins values, the source holds several entries; their conditions need not be identical. Equal values may be shown once. Compounds without any hit were thinned out: in the full panel of roughly 83,000, 20% have a hit.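 Plates (96-well) were seeded with cells, treated with compound at one concentration, and incubated for 48 hours before percent growth was determined.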 Unmarked numbers belong to inactive results. Calls of active or inactive are those of the source. The calls were made as follows: active = growth percent below 10; inactive = the rest.

The test system of this assay is MDA-MB-468 breast. Briefly: NCI-60 one-dose screen, 48 h (100 = growth as untreated, 0 = no growth, -100 = all killed). As to conditions: 10 µM unless noted.
With `OCCOc1c(Cl)cc(Cl)cc1Cl`, the growth was 127%.
On to `Cl.Fc1c[c-]c(-c2ccccn2)c(F)c1.[Pt].c1ccc([PH+](C[PH+](c2ccccc2)c2ccccc2)c2ccccc2)cc1`, for which the growth was -75.7% (active).
Regarding `O=C(Nc1ccc(-n2cc(-c3ccncc3)c(-c3ccc(O)c(Cl)c3)n2)cc1)Nc1ccc(Cl)c(C(F)(F)F)c1`, the growth is -6.63% (active).
In the case of `N#CCc1ncc(-c2ccc(C(F)(F)F)cc2)c(NC2CCCCCC2)n1`, the growth is 42.3% [100 µM].
For the molecule `O=C1NC(=O)/C(=C\c2ccccc2)C2=C1CCCC2`, the growth is 95.3%.
Regarding `O=C(Nc1ccc([N+](=O)[O-])cc1Cl)c1cc(Cl)ccc1O`, the growth is -21.5% (active) and -24.3% (active).
Consider `O=C(NNc1nc2cc(F)cc(F)c2n2cccc12)c1ccncn1`, for which the growth was -7.49% (active).
As to `COc1cc2cc(Oc3ccc(NC(=O)Nc4cccc(C(F)(F)F)c4)cc3)c(C)nc2cc1OCCN1CCOCC1`, the growth was -3.82% (active).
With `CCN1C(=O)N(CC)C2C1NC(=S)N2/N=C/C=C/c1cccs1` (stereo not given), the growth was 7.59% (active).
Regarding `CN(C)c1ccc(/C=C(\C#N)c2cc3ccccc3[nH]2)cc1`, the growth was -3.07% (active).
On to `O=C(O)c1cn(C2CC2)c2cc(N3CCN(C(=O)Nc4nc(-c5ccc(Br)cc5)cs4)CC3)c(F)cc2c1=O`, for which the growth is 13.7%.
In the case of `NS(=O)(=O)c1ccc(-n2nc(C(=O)N/N=C\c3ccc(F)cc3)cc2-c2ccc(Br)cc2)cc1`, the growth was 73.9%.
For `CS(=O)(=O)Cc1cnc(C2OCCO2)s1`, the growth was 97.7%.
As to `Cc1cccc(C)c1N1C(c2ccccc2)=NNC12C=CC(=O)c1c(O)cccc12` (stereo not given), the growth is 85.1%.
Consider `COc1cnc2c(c1)C(=O)c1c-2n(CCCn2ccnc2)c(=O)c2cc(OC)c(OC)cc12`, for which the growth was -25.7% (active).
Consider `COc1ccc(/C=C/C(=O)c2ccc(NC(=O)CSc3nnc(-c4cc(-c5ccccc5)nc5ccccc45)n3-c3ccccc3)cc2)cc1`, for which the growth was 97.2%.
For the molecule `CCc1nc2ccccc2[nH]1`, the growth was 109%.
With `Fc1cc(Nc2ccc3c(OCCCN4CCOCC4)cccc3n2)ccc1Cl`, the growth is 28.5%.
`C=CCn1c(SCC(=O)Nc2ccc(C(=O)/C=C/c3ccc(Cl)cc3)cc2)nnc1-c1cc(-c2ccccc2)nc2ccccc12`: the growth was 61.6%.
For the molecule `COc1ccc2nc3c(cc2c1)C(=O)CC(C(F)(F)F)C3` (stereo not given), the growth is 35.6%.
On to `COc1ccc(C(=O)CSc2nc(-c3cc(OC)ccc3OC)cc(-c3ccc(OC)cc3)c2C#N)cc1`, for which the growth was 105%.
Regarding `O=C(O)CSc1ccc(NCc2oc(CO)cc(=O)c2O)cc1`, the growth is 108%.
As to `COc1cc(C(=O)/C=C/c2c(C)n([O-])c3ccc(Cl)cc3[n+]2=O)cc(OC)c1OC`, the growth is 27.6%.
Regarding `FC(F)(F)c1ccc(-c2cnc(Br)nc2NC2CCCCCC2)cc1`, the growth is 12.6%.
As for `O=C1c2cccnc2C(=O)c2c1c(C(=O)OCCc1ccccn1)c1ccccn21`, the growth was -23% (active).
For the molecule `CC(C)[C@@]12C[C@@H](OC(=O)C3CO3)[C@@](C)(O1)[C@@H]1CC[C@@H](C)[C@H]1[C@@H]2OC(=O)/C=C/c1ccccc1` (stereo not given in full), the growth is 95.4%.
As for `COc1ccc2c(C3=C(c4c[nH]c5ccccc45)C(=O)N(O)C3=O)coc2c1`, the growth was 88.6%.
Take `CCNC1(NC#N)CCCCC1`: the growth is 101%.
Then `Nc1c(C(=O)Nc2ccncc2)sc2nc3c(cc12)CCCCCCCC3`, with -75.7% (active); and `CN1CCCC1c1cccnc1` (stereo not given), with 97.1%.
For the molecule `COc1ccc(-c2nc(SCC(C)C)nc(Nc3ccc(C)cc3)c2C#N)cc1`, the growth was 71.1%.
Consider `O=C(Cc1ccc(F)cc1)c1ccccc1`, for which the growth is 127%.
As for `COc1cc(/C=C/c2cc(/C=C/c3ccc(O)c(OC)c3)n(C(=O)Nc3ccc(Cl)cc3)n2)ccc1O`, the growth was -26.4% (active).
For `Cc1ccc2c(n1)C(=O)C(Oc1ccc(F)cc1)=CC2=O`, the growth was 87.7%.
With `COc1cc(-c2nc3nc4sc(C)c(C)c4c(=O)n3[nH]2)cc(OC)c1OC`, the growth was 75.5%.
Then `CC(Oc1ccc(C(=O)O)cc1C(F)(F)F)c1ccc(Oc2ccccc2)cn1` (stereo not given), with 97.3%; and `Cc1ccc(-n2nnc(C3=NCCc4c3[nH]c3ccc(Cl)cc43)c2C)cc1`, with 71.5%; and `CCCCCC(C)(O)C(C(=O)O)c1ccccc1` (stereo not given), with 108%.
`CC[C@H]1[C@@H]2C=C[C@@H]3[C@H]4C/C=C\C(=O)NCCC[C@@H]5NC(=O)/C(=C(O)/C=C/[C@@H]4C[C@@H]3[C@H]2C[C@H]1C)C5=O`: the growth is 76.8%.
For `CNc1nc2ncn(C)c2c(=O)[nH]1`, the growth was 101%.
